{
  "source": "PubChem BioAssay AID493168",
  "about": "(National Center for Advancing Translational Sciences (NCATS), 2011)",
  "note": "Results filed as inconclusive are left out. Entries that show only a call come without a potency. Active and inactive are the calls of the source. Calls come from the whole dose curve; as a rule, active = well fitted inhibition curve with a large enough effect; inconclusive = small, poorly fitted or top-dose-only effect, or effect the other way; inactive = flat fitted curve, though single readings scatter. Potency is the fitted concentration of half-maximal effect.",
  "data": [
    {"target": "Ubiquitin carboxyl-terminal hydrolase 2 (Homo sapiens) (UniProt O75604)", "sequence (O75604 whole entry, looked up)": "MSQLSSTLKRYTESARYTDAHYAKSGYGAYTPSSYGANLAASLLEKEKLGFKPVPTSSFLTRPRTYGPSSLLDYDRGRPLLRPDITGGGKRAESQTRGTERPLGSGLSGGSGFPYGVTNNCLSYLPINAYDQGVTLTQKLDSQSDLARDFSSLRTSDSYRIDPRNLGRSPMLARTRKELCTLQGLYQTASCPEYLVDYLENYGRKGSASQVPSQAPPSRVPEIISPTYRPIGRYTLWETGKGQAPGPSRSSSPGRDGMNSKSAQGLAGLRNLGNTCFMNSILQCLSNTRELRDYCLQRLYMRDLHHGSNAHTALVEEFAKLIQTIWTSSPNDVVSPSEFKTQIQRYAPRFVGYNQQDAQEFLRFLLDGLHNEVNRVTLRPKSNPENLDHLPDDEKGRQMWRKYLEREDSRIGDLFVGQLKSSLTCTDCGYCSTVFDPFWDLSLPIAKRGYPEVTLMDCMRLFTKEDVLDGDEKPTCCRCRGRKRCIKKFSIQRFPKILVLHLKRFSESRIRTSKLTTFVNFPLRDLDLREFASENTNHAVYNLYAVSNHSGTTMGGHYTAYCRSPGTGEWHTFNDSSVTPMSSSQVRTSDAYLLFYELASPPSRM", "test": "Confirmation Assay for Inhibitors of Ubiquitin-specific Protease USP2a Using CHOP2 as the Reporter; note: nearly all actives have a fitted effect of over 55% in size", "details": "USP2 core, Ub-CHOP2 coupled reporter fluorescence; series mostly up to 38.3 µM", "from_the_text": "NIH Molecular Libraries Probe Centers Network [MLPCN] NIH Chemical Genomics Center [NCGC] MLSCN Grant: XO1-MH079852-01 PI Name: Nicholson, Ben. Progenra Inc, Malvern, PA NCGC Assay Overview: Homeostasis of cellular proteins is maintained through a combination of synthesis and degradation. The pathway that accounts for the majority of protein degradation is the ubiquitin-proteasomal pathway. Ubiquitin (Ub) is highly conserved in all cells and the generation of a multi-Ub chain typically targets proteins for degradation by the proteasome. However, ubiquitination is highly reversible and dynamic. Deubiquitination, the reverse process, is catalyzed through the action of enzymes referred to as isopeptidases or deubiquitinating enzymes (DUBs). This group of enzymes is collectively responsible for maintaining adequate pools of free ubiquitin and regulating the ubiquitination status of cellular proteins. The class of DUBs referred to as the ubiquitin-specific proteases (USP) family functions endoproteolytically to cleave Ub chains from a wide range of protein substrates. USP2a deubiquitinates fatty acid synthase (FASN) which has recently been identified as an emerging oncology target. To identify inhibitors of USP2a a cell-free assay was employed. […] The reporter enzyme chosen is an […] called CHOP2, which is activated when the Ub is cleaved by USP2. The free and now activated reporter can subsequently act on its reporter substrate. Thus, this coupled assay gives a fluorescent read-out at excitation/emission wavelengths of 485/531. The assay was developed by Progenra, Inc. and has been licensed for sale by LifeSensors, Inc. as Ub-CHOP2-Reporter-Kit (#PR1101).\nNCGC Assay Protocol Summary: The assay buffer, prepared fresh at the day of the assay, contains 20mM Tris-HCl pH 8.0, 2mM CaCl2, 2mM beta-Mercaptoethanol, 0.05% CHAPS. 3ul of 20nM (10nM final) USP2 core, which is stored on ice, is dispensed into a medium-binding black solid Kalypsys 1,536 well plate using the Kalypsys dispenser. The assay plate is then pinned with 23nL compound with the Kalypsys pintool in columns 5-48. The controls are pinned as follows: column 1 two-fold dilutions of 2M NEM in duplicate; column 2 2M NEM (final concentration 38.2mM); column 3&4 DMSO. The assay plate is incubated at RT for 30min. Subsequently, 1.5uL of 100nM (25nM final) Ub-CHOP2 and 1.5uL of 100nM (25nM final) Reporter Substrate (both stored on ice and protected from light) were dispensed into the plate using the Kalypsys dispenser. Plates were read after 60min RT incubation on a ViewLux (Perkin Elmer) plate reader using the following wavelengths Ex 485nm /Em 531nm. Data were normalized to the to AC100 inhibition (NEM). Concentration-response curves were fitted to the normalized data and the concentration-response curves were then classified based on curve quality (r2), response magnitude and degree of measured activity. The time zero reading was used to flag fluorescence artifacts. Keywords: ubiquitination, deubiquitination, proteases, profluorescent, MLSMR, MLPCN, NIH Roadmap, qHTS, NCGC", "values": [
      {"smiles": "Nc1ccc(S(=O)(=O)N2CCCCC2c2cccnc2)cc1", "note": "(stereo not drawn)", "Potency": "inactive"},
      {"smiles": "CCCC1=C(C(=O)OCC)C2(C(=O)Nc3ccc(C)cc32)C(C#N)=C(N)O1", "note": "(stereo not drawn)", "Potency": "inactive"},
      {"smiles": "O=C1NC(=O)N(Cc2ccco2)C(=O)/C1=C/c1cccn1CCOc1ccccc1Cl", "Potency": "inactive"},
      {"smiles": "O=c1[nH]c(=O)n(Cc2ccc(F)cc2)c(O)c1C=NCCCn1ccnc1", "Potency": "inactive"},
      {"smiles": "COc1ccc(S(=O)(=O)Cc2ccc(C(=O)N3CCC4(CC3)OCCO4)o2)cc1", "Potency": "inactive"},
      {"smiles": "CC(=Nc1ccc2c(c1)CCC2)c1c(O)n(C)c(=O)n(C)c1=O", "Potency": "inactive"},
      {"smiles": "O=C1CC(=O)N(Cc2ccccc2)C(=O)N1CCCCCCN1C(=O)CC(=O)N(Cc2ccccc2)C1=O", "Potency": "inactive"},
      {"smiles": "Cc1nn(Cc2ccc(Cl)cc2Cl)c(Cl)c1C(=O)Nc1ccc(OC(F)F)cc1", "Potency": "inactive"},
      {"smiles": "O=C1NC(=O)N(Cc2ccco2)C(=O)/C1=C/C=C/c1ccco1", "Potency": "13.1 µM (active)"},
      {"smiles": "FC(F)(F)c1ccc2c(c1)N(CCCN1CCN(CCCl)CC1)c1ccccc1S2", "Potency": "inactive"},
      {"smiles": "NC(N)=N/N=C/c1ccc(N(c2ccccc2)c2ccccc2)cc1", "Potency": "16.5 µM (active)"},
      {"smiles": "O=C(COc1ccc(S(=O)(=O)N2CCOCC2)cc1)N1CCN(Cc2ccc3c(c2)OCO3)CC1", "Potency": "inactive"},
      {"smiles": "COc1ccc(NC(=O)c2c(C)nn(Cc3ccccc3Cl)c2Cl)cc1Cl", "Potency": "inactive"},
      {"smiles": "O=C(O)c1cccc2c1NC(C(=O)O)C1CC(Sc3ccccc3[N+](=O)[O-])C(Cl)C21", "note": "(stereo not drawn)", "Potency": "7.36 µM (active)"},
      {"smiles": "O=C1NC(=S)N(c2ccccc2)C(=O)/C1=C/c1ccco1", "Potency": "14.7 µM (active)"},
      {"smiles": "OC(c1ccncc1)(c1ccc(F)cc1)c1ccc(F)cc1", "Potency": "inactive"},
      {"smiles": "O=c1[nH]c(=S)n(Cc2ccco2)c(O)c1C=NCc1cccs1", "Potency": "inactive"},
      {"smiles": "CC1Oc2cc3c(-c4c(O)cc(O)c5c(O)c6c(cc45)OC(C)C(C)C6=O)c(O)cc(O)c3c(O)c2C(=O)C1C", "note": "(stereo not drawn)", "Potency": "13.1 µM (active)"}
    ]}
  ]
}
